Screens from PubChem BioAssay.
This is a sample that favours compounds with a hit; in the whole collection about 2.9% have one here.
DRD3 antagonist = blocks the human D3 dopamine receptor; P35462; D3R cells, DiscoveRx beta-arrestin luminescence, antagonist mode; active compounds read low; max response, negative = inhibition, %; 2.5% of 360,000 active; in the data active = max response below about -50%; inconclusive = no clear call, values can overlap the other calls; also: % is scaled to controls: 0 for no effect and ±100 for the full control effect
Target sequence (P35462 whole entry, looked up): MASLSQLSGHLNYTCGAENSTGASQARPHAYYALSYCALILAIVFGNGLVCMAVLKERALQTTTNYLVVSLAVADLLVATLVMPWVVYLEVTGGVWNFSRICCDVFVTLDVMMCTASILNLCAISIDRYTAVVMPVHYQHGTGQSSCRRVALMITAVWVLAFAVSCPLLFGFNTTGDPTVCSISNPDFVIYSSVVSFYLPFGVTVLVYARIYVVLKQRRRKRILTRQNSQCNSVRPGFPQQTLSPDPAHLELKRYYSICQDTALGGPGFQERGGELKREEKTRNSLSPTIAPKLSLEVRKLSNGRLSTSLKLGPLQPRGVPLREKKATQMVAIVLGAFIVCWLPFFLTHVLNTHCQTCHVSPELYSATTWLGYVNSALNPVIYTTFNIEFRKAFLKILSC
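Cells expressing the human receptor were seeded at 1500 cells/well, incubated overnight at 37 degrees C in 5% CO2, then exposed to library compounds with dopamine controls for 90 minutes at 37 degrees C before luminescent detection.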
a7 integrin act = integrin-mediated muscular dystrophy alleviation activation. Potency, µM (titrated, usually from 38.3 µM), without a hit: at the highest dose activation, actives largely listed as activators. alpha7betagal myoblasts, beta-gal FDG fluorescence, 48 h. 0.064% of 350,000 active; active = well fitted activation curve with a large enough effect; inconclusive = small, poorly fitted or top-dose-only effect; inactive = no such curve, though single readings can be large or run the other way;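 also: potency is read from the fitted curve at half-maximal effect; 100% = response of the positive control SU9516; nearly all actives have a fitted effect of over 60% in size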
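alpha7betagal+/- myoblasts (passage 13, 250/well) treated 48 h at 37C with compounds at 1:260 dilution of DMSO stock. Lysed, then beta-galactosidase activity read as FDG fluorescence (ex 480/em 540) after 30 min, with pre-read for autofluorescence.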
D3 ag = D3 dopamine receptor (human) agonism | P35462 | D3R DiscoveRx beta-arrestin cells, luminescence, 90 min | max activation, % | 0.58% of 410,000 active | AID 652048; in the data active = max activation above about 30%; also: 0% is about no effect
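Agonist-mode cell screen: cells plated at 1500/well and incubated overnight at 37 °C, then exposed to library compounds for 90 min at 37 °C. Detection reagent was added for 30–60 min at room temperature, and luminescence was read.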
The depositor's hits bear a star; ? = inconclusive; · = not tested or not shown.

SMILES | DRD3 antagonist | a7 integrin act | D3 ag
CN(Cc1ccccc1)C(=O)Nc1c(Cl)cccc1Cl | -51* | · | -7
CC(=O)c1csc(CS(=O)(=O)c2ccccn2)n1 | 1 | -3% | 4
COc1ccc(-c2csc(NC(=O)c3ccoc3C)n2)cc1 | 0 | -1% | 1
CCS(=O)(=O)N1CC(=O)N(c2ccc(Cl)cc2)C(C)(C(=O)NC2CCCCCC2)C1 (stereo not given) | · | · | -11
CC(C)C[C@@H](CN1CCCC1CN1C(=S)NC[C@@H]1Cc1ccccc1)N1C[C@H](Cc2ccccc2)N(CC2CCCCC2)C1=S (stereo not given in full) | -16 | · | 9
C(=C\c1ccccc1)/CN1CCN(C(c2ccccc2)c2ccccc2)CC1 | -63* | · | ·
Fc1ccc(-c2csc3ncnc(N4CCN(c5ccccc5)CC4)c23)cc1 | 23 | 13% | 2
Cc1ccc(CNC(=O)C(OC(=O)c2ccco2)C(C)C)cc1 (stereo not given) | 6 | 7% | 2
Cc1ccc(S(=O)(=O)N(C)Cc2ccc(C(=O)N/N=C/c3ccc(OC(F)F)cc3OC(F)F)cc2)cc1 | 6 | 18% | 0
Cc1ccc(NC(=O)C[n+]2ccccc2)cc1[N+](=O)[O-] | -59* | 5% | -10
CCc1ccc(NC(=O)CCCn2nc(C)c3c(C)n(-c4ccccc4)nc3c2=O)cc1 | · | · | 7
COc1cccc(C(=O)O/N=C(\C)c2cnccn2)c1 | -10 | 0% | 7
CCN(CC)C(=O)C1CCCN(Cc2sccc2C)C1 (stereo not given) | -63* | -2% | -20
O=C1c2ccsc2SCCN1Cc1c(F)cccc1Cl | 2 | 11% | 2
CCc1cc2c(=O)c(-c3cnn(-c4ccccc4)c3)coc2c(CN2CCOCC2)c1O | 5 | 0% | 0
COc1ccc(-c2[nH]ncc2/C=N/NC(=O)c2ccc(Br)cc2)c(OC)c1 | -66* | -26% | -38
CC1CCN(c2ccccc2NC(=S)NC(=O)c2cccs2)CC1 | -58* | 6% | -6
COc1[nH]c2ccc(F)cc2c1C(=O)OCC1CCN(CCNS(C)(=O)=O)CC1 | -55* | · | -74
CN(C)c1ccc(CNC(=O)C2CCCN(S(=O)(=O)c3ccc4c(c3)CCCC(=O)N4)C2)cc1 (stereo not given) | · | · | -3
Cc1onc(-c2c(F)cccc2Cl)c1C(=O)NCC1COc2ccccc2O1 (stereo not given) | -24 | -1% | -3
Cc1ccc(CNC(=O)Cn2ncn3cccc3c2=O)cc1 | 8 | 11% | 1
CCOC(=O)C1CCCN(c2nc3ccccc3nc2C(C#N)C(=O)OCCOC)C1 (stereo not given) | 1 | -28% | -4
O=C1C=C(Nc2ccccc2O)c2ccccc2C1=O | -26 | -50% | -6
C=CCN(c1ccc(C(=O)Nc2ccc3c(c2)OCO3)cc1)S(C)(=O)=O | -27 | 16% | -6
CCOCN(C(=O)Cn1cnc2cc(C)c(C)cc21)c1c(C)cccc1CC | · | · | 4
SMILES | DRD3 antagonist | a7 integrin act | D3 ag
CCn1c(=O)c(C(=O)NCCc2ccccc2)c(O)c2ccccc21 | 0 | 8% | 17
FC(F)Oc1ccc(NC(=S)NC23CC4CC(CC(C4)C2)C3)cc1 | -17 | -59% | -7
Cc1sc2c(c1C)c(=O)n(-c1ccc(Cl)cc1)c(=O)n2Cc1cc(=O)n2ccccc2n1 | -55* | 31% | 3
CCOc1ccccc1-n1c(C)nc2cc(C(=O)O)ccc21 | 11 | -2% | -1
CC(O)C(NS(=O)(=O)c1ccc(Cl)cc1)C(=O)OCC(=O)c1ccc2c(c1)NC(=O)CO2 (stereo not given) | 4 | 4% | -5
Cc1ccc(OCCOCCN2CCN(C)CC2)c([N+](=O)[O-])c1 | -16 | 8% | -3
O=C(Nc1cc2c3c(c1)CC(=O)N3CCC2)c1ccc(Cl)cc1 | -9 | 20% | -23
COc1cc(OC)cc(-c2c(C#Cc3ccsc3)c3cc(-c4cc(OC)c(OC)c(OC)c4)ccc3n2C)c1 | 0 | 16% | 6
CS(=O)(=O)N1CCN(c2ccccc2NC(=S)NC(=O)c2cccs2)CC1 | 0 | -18% | -10
Cc1nn(Cc2ccccc2Cl)c2sc(C(=O)Nc3nccs3)cc12 | -9 | -15% | 32*
COc1ccc(CN(C)CC2CCCN(CCc3ccccc3C)C2)cc1O (stereo not given) | 15 | -14% | -17
Cn1c(CN2CCCCC2)c(C#N)c2ccccc21 | -78* | -1% | -65
CCOc1ccc(NC(=O)c2cc3ccccc3cc2OC)cc1 | 20 | 5% | 5
Cn1c(CNc2ccc(O)cc2)nc2ccccc21 | -3 | -6% | 3
CCCC[C@@H](CNC)NC[C@H](Cc1ccc(O)cc1)NCCc1ccc(OCC)cc1 | -21 | -42% | -26
Cc1cccc(CS(=O)(=O)c2ncc(Cl)c(C(=O)Nc3c(C)cccc3C)n2)c1 | -100* | -64% | -24
Cc1sc(-n2c(C)cc(/C=C3\SC(=S)NC3=O)c2C)c(C#N)c1C | -71* | 39% | -21
Cc1ccc(S(C)=O)cc1-n1c(=O)n(Cc2ccccc2)c(=O)c2[nH]cnc21 (stereo not given) | -104* | -68% | -31
Cc1ccc(C(C#N)c2ccc3c(C(F)(F)F)cc(C(F)(F)F)nc3n2)cc1 (stereo not given) | ? | -12% | 1
CCCCNC(=O)C1(C)CCC(=O)N1C1CCN(Cc2ccccc2)CC1 (stereo not given) | -18 | · | -6
C=C1[C@@H](O)[C@@H]2O[C@]3(CC[C@H](/C=C/[C@@H](C)[C@@H]4CC(C)=CC5(O[C@H](C[C@@](C)(O)C(=O)OC)CC[C@H]5O)O4)O3)CC[C@H]2O[C@@H]1[C@@H](O)C[C@H](C)[C@H]1OC2(CCCCO2)CC[C@H]1C (stereo not given in full) | -17 | -43% | -4
CCN(CC(=O)NCc1ccc(Cl)cc1)C(=O)c1oc2ccccc2c1C | 14 | -7% | 5
N#C/C(=C/c1ccc(N2CCOCC2)o1)c1ccc(Cl)cc1 | -105* | -73% | -17
O=[N+]([O-])c1ccccc1CN1CCN(Cc2ccccn2)CC1 | -5 | -14% | -9
CC(O)(c1ccc(F)c(F)c1)c1nc(-c2cnc3ccccc3c2)cs1 (stereo not given) | -7 | · | -21
SMILES | DRD3 antagonist | a7 integrin act | D3 ag
O=C1CC[C@H](O)CCN1CCSc1ccc(Br)cc1 | 18 | 6% | 0
Cc1c(NC(=O)Nc2ccc(F)cc2)c(=O)n(-c2ccccc2)n1C | -21 | -1% | 11
CC(=O)c1cccc(N(CC(=O)Nc2cc(C)cc(C)c2)S(C)(=O)=O)c1 | -5 | 2% | -1
Cc1ccc(C)c(NC(=O)C(=O)NCCc2csc(-c3ccc(C(F)(F)F)cc3)n2)c1 | · | · | -1
CCN1C(=O)[C@H]2[C@@H](c3ccc(C)cc3)N3C(=O)N(c4ccc(C(F)(F)F)cc4)C(=O)[C@@]3(CC)[C@H]2C1=O | 22 | -6% | 1
Cc1ccc(NC(=O)NCc2nc3ccccc3n2C)cc1 | -21 | 4.5µM* | -10
Cc1ccc(C2CC(c3ccccc3)=NN2C(=S)Nc2ccccc2)o1 (stereo not given) | -51* | -6% | -3
Cc1ccc(-c2csc(NS(=O)(=O)c3cccc(F)c3)n2)o1 | 12 | 6% | -6
CCc1ccc(NC(=O)[C@@H](NC(=O)[C@@H]2Cc3ccccc3CN2)C(C)CC)cc1 (stereo not given in full) | ? | -46% | -14
CCc1nc2ccc(C(=O)NC3CCN(Cc4ccccc4)CC3)cn2c1N(C)Cc1cccs1 | -77* | · | -29
O=C(NCCCN1CCN(c2ccccc2F)CC1)Nc1ccc(F)cc1 | ? | -7% | 15
CC1=C(C(=O)Nc2ccccc2)C(c2ccccc2)N2C(=O)CSC2=N1 (stereo not given) | -4 | -6% | -3
O=C(NCCCN1CCN(c2ccccc2F)CC1)C1CCC(=O)N1C1CCCC1 (stereo not given) | -87* | 25% | 1
